# PubChem BioAssay (Tox21)
# Values joined by “and” are separate entries in the source; they are usually repeats but may differ in a detail not shown here. Equal values may be shown once. Inconclusive results are not listed. Where a call stands in place of a potency, no number is given. Some compounds were tested as several samples or in several runs, with calls that do not always agree. Active and inactive are the calls of the source. Calls come from the whole dose curve; as a rule, active = well fitted curve in the direction sought with a large enough effect in the repeat runs; inconclusive = weak or mixed curves; inactive = no such curve, though single readings can be large; an effect the other way counts as inactive or inconclusive.
# Assays:
# [1] = A CellTox Green Cytotoxicity Assay to monitor cytotoxicity in HEK293 cells - 24 hour (AID 1224875); note: series mostly up to about 77 µM; nearly all actives have a fitted effect of over 45% in size
# Summary of the method: (§1)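 Dead-cell fluorescence measured kinetically: asymmetric cyanine dye, HEK293, 600 cells/well, 5 h settle, 23 nL cpd/DMSO, 37 C, reads 0–40 h every 8 h.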
# [2] = A CellTox Green Cytotoxicity Assay to monitor cytotoxicity in HepG2 cells - 16 hour (AID 1224876); note: nearly all actives have a fitted effect of over 45% in size; note: potency is the fitted concentration of half-maximal effect
# Summary of the method: (§2)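 First, HepG2 cells (600/well) mixed with reagent were plated; second, after 5 h at 37 C they received compounds via pintool; third, fluorescence was measured at 0 h through 40 h at 8 h intervals.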
# [3] = qHTS RealTime-Glo MT Cell Viability Assay in HepG2 cells - 32 hour (AID 1224877); note: nearly all actives have a fitted effect of over 55% in size; note: potency is the fitted concentration of half-maximal effect
# Summary of the method: (§3)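 Real-time, nonlytic viability: 600 HepG2 cells/well mixed with NanoLuc enzyme plus prosubstrate; 5 h settle, compound (DMSO) added by pintool; luminescence monitored over 40 h at 37 C.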
# [4] = qHTS RealTime-Glo MT Cell Viability Assay in HEK293 cells - 0 hour (AID 1224880); note: top concentration of the series differs between compounds; nearly all actives have a fitted effect of over 45% in size
# Summary of the method: (§4)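 600 HEK293 cells per well, dispensed already mixed with RealTime-Glo MT reagents. Compound dosing came 5 h later. The same wells were read for luminescence at 0, 8, 16, 24, 32 and 40 h of exposure at 37 C.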
# [5] = A CellTox Green Cytotoxicity Assay to monitor cytotoxicity in HEK293 cells - 32 hour (AID 1224881); note: nearly all actives have a fitted effect of over 40% in size; note: potency is the fitted concentration of half-maximal effect
# Summary of the method: as §1
# [6] = A CellTox Green Cytotoxicity Assay to monitor cytotoxicity in HepG2 cells - 0 hour (AID 1224882); note: nearly all actives have a fitted effect of over 35% in size
# Summary of the method: as §2
# [7] = A CellTox Green Cytotoxicity Assay to monitor cytotoxicity in HEK293 cells - 8 hour (AID 1224884); note: nearly all actives have a fitted effect of over 35% in size; note: potency is the fitted concentration of half-maximal effect
# Summary of the method: as §1
# [8] = qHTS RealTime-Glo MT Cell Viability Assay in HepG2 cells - 16 hour (AID 1224885); note: nearly all actives have a fitted effect of over 50% in size; note: potency is the fitted concentration of half-maximal effect
# Summary of the method: as §3
# [9] = qHTS RealTime-Glo MT Cell Viability Assay in HEK293 cells - 24 hour (AID 1224886); note: nearly all actives have a fitted effect of over 50% in size; note: potency is the fitted concentration of half-maximal effect
# Summary of the method: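 Cells + reagent dispensed (600 cells/well, HEK293) → 5 h at 37 C/5% CO2 → 23 nL compound in DMSO pinned → 40 h at 37 C → luminescence read at 0, 8, 16, 24, 32, 40 h.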
# [10] = qHTS RealTime-Glo MT Cell Viability Assay in HEK293 cells - 8 hour (AID 1224887); note: nearly all actives have a fitted effect of over 50% in size; note: potency is the fitted concentration of half-maximal effect
# Summary of the method: as §4
# [11] = A CellTox Green Cytotoxicity Assay to monitor cytotoxicity in HEK293 cells - 16 hour (AID 1224888); note: nearly all actives have a fitted effect of over 35% in size
# Summary of the method: as §1
# [12] = qHTS RealTime-Glo MT Cell Viability Assay in HepG2 cells - 0 hour (AID 1224889); note: nearly all actives have a fitted effect of over 50% in size; note: potency is the fitted concentration of half-maximal effect
# Summary of the method: as §3
# [13] = A CellTox Green Cytotoxicity Assay to monitor cytotoxicity in HepG2 cells - 8 hour (AID 1224890); note: nearly all actives have a fitted effect of over 45% in size; note: potency is the fitted concentration of half-maximal effect
# Summary of the method: as §2
# [14] = qHTS assay to identify small molecule antagonists of the androgen receptor (AR) signaling pathway using the MDA cell line in the presence of 0.5 nM R1881 - cell viability counter screen (AID 1259242); note: nearly all actives have a fitted effect of over 45% in size; note: potency is the fitted concentration of half-maximal effect
# Summary of the method: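 qHTS format. MDA-kb2 (MMTV-luc, AR/GR responsive) + cpd + 0.5 nM R1881 final, 16 hr 37C/0% CO2 → CellTiter-Fluor 30 min → fluorescence intensity.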
# [15] = A CellTox Green Cytotoxicity Assay to monitor cytotoxicity in HepG2 cells - 24 hour (AID 1224878); note: nearly all actives have a fitted effect of over 45% in size; note: potency is the fitted concentration of half-maximal effect
# Summary of the method: as §2
# [16] = A CellTox Green Cytotoxicity Assay to monitor cytotoxicity in HepG2 cells - 40 hour (AID 1224879); note: nearly all actives have a fitted effect of over 40% in size; note: potency is the fitted concentration of half-maximal effect
# Summary of the method: as §2
# [17] = A CellTox Green Cytotoxicity Assay to monitor cytotoxicity in HepG2 cells - 32 hour (AID 1224883); note: nearly all actives have a fitted effect of over 50% in size; note: potency is the fitted concentration of half-maximal effect
# Summary of the method: as §2
# [18] = target: Estrogen receptor (Homo sapiens) (UniProt P03372); assay: qHTS assay to identify small molecule antagonists of the estrogen receptor alpha (ER-alpha) signaling pathway using the BG1 cell line in the presence of 0.1 nM 17-beta-estradiol (AID 1259244); note: nearly all actives have a fitted effect of over 50% in size; note: potency is the fitted concentration of half-maximal effect
# Summary of the method: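 Reporter is a stably transfected luciferase under four estrogen responsive elements in VM7Luc4E2 cells expressing native full-length ER-alpha; inhibition of 0.1 nM (final) 17beta-estradiol-driven signal over 22 h is read by luminescence.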
# [19] = qHTS assay to identify small molecule antagonists of the estrogen receptor alpha (ER-alpha) signaling pathway using the BG1 cell line in the presence of 0.1 nM 17-beta-estradiol - cell viability counter screen (AID 1259241); note: nearly all actives have a fitted effect of over 40% in size
# Summary of the method: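 VM7Luc4E2, 4,000 cells/well, phenol red-free medium + 10% charcoal-stripped FBS; 24 hr plating; cpd + 0.1 nM E2 final, 22 hr 37C/5% CO2; CellTiter-Fluor 30 min, fluorescence.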
# [20] = target: Androgen receptor (Homo sapiens) (UniProt P10275); assay: qHTS assay to identify small molecule antagonists of the androgen receptor (AR) signaling pathway using the MDA cell line in the presence of 0.5 nM R1881 (AID 1259243); note: nearly all actives have a fitted effect of over 50% in size
# Summary of the method: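 Antagonist mode quantitative HTS in MDA-kb2 MMTV-luciferase cells, agonist R1881 at 0.5 nM final, 16 hr exposure at 37C and 0% CO2, luminescent detection.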
# Sequence of Androgen receptor (Homo sapiens) (P10275 whole entry, looked up): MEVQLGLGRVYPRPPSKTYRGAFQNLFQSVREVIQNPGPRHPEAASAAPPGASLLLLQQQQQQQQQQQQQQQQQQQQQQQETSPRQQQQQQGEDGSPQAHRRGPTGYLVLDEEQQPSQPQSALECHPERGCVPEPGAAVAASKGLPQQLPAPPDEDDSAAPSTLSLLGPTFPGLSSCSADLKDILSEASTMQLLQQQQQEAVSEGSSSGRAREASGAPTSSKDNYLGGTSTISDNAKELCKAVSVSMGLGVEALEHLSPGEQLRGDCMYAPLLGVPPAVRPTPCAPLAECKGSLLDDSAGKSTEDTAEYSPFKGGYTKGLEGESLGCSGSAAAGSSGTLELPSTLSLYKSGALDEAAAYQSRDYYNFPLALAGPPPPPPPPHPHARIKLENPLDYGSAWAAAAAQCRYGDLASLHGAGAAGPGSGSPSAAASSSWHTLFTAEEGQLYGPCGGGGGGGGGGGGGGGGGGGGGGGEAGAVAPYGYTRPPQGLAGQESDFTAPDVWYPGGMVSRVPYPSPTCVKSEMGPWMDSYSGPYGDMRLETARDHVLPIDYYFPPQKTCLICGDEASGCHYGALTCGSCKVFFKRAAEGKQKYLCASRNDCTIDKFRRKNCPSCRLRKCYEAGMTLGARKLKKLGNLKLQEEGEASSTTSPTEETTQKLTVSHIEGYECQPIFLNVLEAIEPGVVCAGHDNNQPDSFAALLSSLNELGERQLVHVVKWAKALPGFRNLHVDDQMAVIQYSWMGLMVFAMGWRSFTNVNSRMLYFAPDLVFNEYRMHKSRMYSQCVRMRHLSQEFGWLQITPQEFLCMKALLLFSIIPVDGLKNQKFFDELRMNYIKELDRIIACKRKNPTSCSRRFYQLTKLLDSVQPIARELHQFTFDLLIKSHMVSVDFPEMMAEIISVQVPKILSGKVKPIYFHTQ
# Sequence of Estrogen receptor (Homo sapiens) (P03372 whole entry, looked up): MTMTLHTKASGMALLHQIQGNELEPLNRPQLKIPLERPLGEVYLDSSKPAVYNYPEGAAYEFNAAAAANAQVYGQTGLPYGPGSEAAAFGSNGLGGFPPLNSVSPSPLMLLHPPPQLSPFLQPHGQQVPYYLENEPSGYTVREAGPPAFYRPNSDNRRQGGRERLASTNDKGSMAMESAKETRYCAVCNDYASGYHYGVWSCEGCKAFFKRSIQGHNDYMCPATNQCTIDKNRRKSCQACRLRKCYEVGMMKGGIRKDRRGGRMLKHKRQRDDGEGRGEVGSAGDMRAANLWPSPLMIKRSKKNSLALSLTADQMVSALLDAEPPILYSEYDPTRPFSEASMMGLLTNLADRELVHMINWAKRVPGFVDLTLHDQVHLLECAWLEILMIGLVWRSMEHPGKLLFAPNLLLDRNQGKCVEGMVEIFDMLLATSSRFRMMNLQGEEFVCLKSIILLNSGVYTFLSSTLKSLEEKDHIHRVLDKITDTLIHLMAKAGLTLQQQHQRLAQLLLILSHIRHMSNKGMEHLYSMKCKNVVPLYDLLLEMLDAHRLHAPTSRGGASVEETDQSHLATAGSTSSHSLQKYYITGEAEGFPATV
Compound,Potency [1],Potency [2],Potency [3],outcome [4],Potency [5],Potency [6],Potency [7],Potency [8],Potency [9],Potency [10],Potency [11],Potency [12],Potency [13],Potency [14],Potency [15],Potency [16],Potency [17],Potency [18],Potency [19],Potency [20]
Oc1cccc2cccnc12,inactive,inactive and 6.16 µM (active),inactive and 3.09 µM (active),inactive,17.5 µM (active) and 6.16 µM (active) and inactive,inactive,inactive,inactive and 3.89 µM (active),5.49 µM (active) and inactive,inactive,inactive,inactive,inactive,inactive,–,–,–,–,–,–
O=[N+]([O-])c1ccccc1O,inactive,inactive,inactive,inactive,inactive,inactive,inactive,inactive,inactive,inactive,inactive,inactive,inactive,inactive,inactive,inactive,inactive,–,–,–
C[C@]12CCC(=O)C=C1CC[C@@H]1[C@@H]2CC[C@]2(C)C(=O)CC[C@@H]12,inactive,inactive,inactive,inactive,inactive,inactive,inactive,inactive,27.1 µM (active) and inactive,inactive,inactive,34.1 µM (active) and 21.9 µM (active) and inactive,inactive,inactive,inactive,inactive and 49 µM (active),inactive,inactive,–,–
CCCC[n+]1ccc(C)cc1,–,inactive and 54.7 µM (active),inactive,inactive,inactive and 21.8 µM (active),inactive,inactive and 21.8 µM (active),inactive,43.4 µM (active) and inactive,30.7 µM (active) and inactive,–,inactive,inactive,inactive,inactive and 48.7 µM (active),inactive and 48.7 µM (active),inactive and 48.7 µM (active),–,inactive,–
O=S(=O)(O)O,inactive,inactive,inactive,inactive,inactive,inactive,inactive,inactive,inactive,inactive,inactive,inactive,inactive,inactive,inactive,inactive,inactive,–,–,–
Oc1ccccc1-c1ccccc1,inactive,inactive,inactive,inactive,inactive,inactive,inactive,inactive,inactive,inactive,inactive,inactive,inactive,inactive,–,–,–,inactive,inactive,–
CCCCCCCCCCCCOS(=O)(=O)O,–,49 µM (active) and inactive,inactive,inactive,–,inactive,48.3 µM (active) and inactive,inactive,inactive,inactive,–,inactive,inactive,inactive,49 µM (active) and inactive,49 µM (active) and inactive,inactive,–,–,–
CCCC[N+]1(C)CCCCC1,inactive,inactive,inactive and 48.8 µM (active),inactive,inactive,inactive,inactive and 55.7 µM (active),inactive,inactive,inactive,inactive,inactive,inactive,inactive,inactive,inactive,inactive,–,–,–
CCCCCCCCCCCCCCCCn1cc[n+](C)c1,–,inactive and 49.4 µM (active) and 39 µM (active),inactive and 49.4 µM (active) and 34.8 µM (active),inactive,inactive and 19.7 µM (active) and 24.6 µM (active),inactive,inactive and 49.4 µM (active),inactive and 49.4 µM (active) and 49.1 µM (active),–,inactive and 55.4 µM (active) and 55.1 µM (active),–,inactive,inactive and 55.4 µM (active) and 55.1 µM (active),inactive and 34.7 µM (active) and 48.7 µM (active),inactive and 44 µM (active) and 24.6 µM (active),–,–,–,–,–
CCC(=O)C(CC(C)N(C)C)(c1ccccc1)c1ccccc1 (centres undefined),inactive,inactive,inactive,inactive,inactive,inactive,inactive,inactive,–,inactive,inactive,inactive,inactive,inactive,39.1 µM (active) and inactive,43.8 µM (active) and 48.6 µM (active),43.8 µM (active) and 48.6 µM (active) and inactive,inactive,–,inactive
OCCOc1ccccc1,inactive,inactive,inactive,inactive,inactive,inactive,inactive,inactive,inactive,inactive,inactive,inactive,inactive,inactive,inactive,inactive,inactive,inactive,–,–
CCCCCCCCCCCCCC[P+](CCCCCC)(CCCCCC)CCCCCC,–,12.4 µM (active) and 22.1 µM (active) and inactive,11 µM (active) and 19.7 µM (active) and inactive,inactive,12.4 µM (active) and 19.7 µM (active),inactive,19.6 µM (active) and 22.1 µM (active) and inactive,13.9 µM (active) and 19.7 µM (active) and inactive,5.52 µM (active) and 6.22 µM (active) and 3.46 µM (active),12.4 µM (active) and 17.5 µM (active),–,inactive,19.6 µM (active) and 22.1 µM (active) and inactive,9.73 µM (active) and 13.8 µM (active),11 µM (active) and 17.5 µM (active) and inactive,12.4 µM (active) and 17.5 µM (active) and 48.9 µM (active),12.4 µM (active) and 17.5 µM (active),2.74 µM (active) and 3.09 µM (active) and 3.43 µM (active),–,–
Nc1ccc(-c2ccc(N)cc2)cc1,inactive,inactive,inactive,inactive,inactive,inactive,inactive,inactive,inactive,inactive,inactive,inactive,inactive,inactive,inactive,48.4 µM (active) and inactive,inactive,inactive,–,–
O=C(O)C(Cl)Cl,inactive,inactive,inactive,inactive,inactive,inactive,inactive,inactive,inactive,inactive,inactive,inactive,inactive,inactive,inactive,inactive,inactive,inactive,–,–
